Compound activity deposited in PubChem BioAssay by National Center for Advancing Translational Sciences (NCATS).
Most compounds without a hit are left out; they make up all but 3.9% or so of the library.
TGFb SMAD3 inh – blocks TGF-b signaling; HepG2 CAGA-GFP TGF-b/SMAD3 reporter, GFP fluorescence, 18 h; TGF-beta stimulated, 500 pg/mL final; Potency, µM (top dose mostly 46.1 µM), for inactives: top-dose activity, negative = inhibition, most hits filed as inhibitors; 1.2% of 410,000 active; AID 588855; also: % is scaled to controls: 0 for no effect and ±100 for the full control effect; nearly all actives have a fitted effect of over 65% in size
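HEPG2 CAGA-GFP cells (1000/well, DMEM with 1% FBS) were pre-incubated 2 h at 37 degrees C, given compound by pin tool, then stimulated with TGF-beta at 500 pg/mL final for 18 h before per-cell GFP fluorescence imaging.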
HT1080 IDH1KD tx – HT-1080 IDH1 knockdown cell toxicity (counter line); HT-1080 IDH1 knockdown viability, ATP luminescence, 48 h; Potency, µM (highest dose often 46.1 µM), without a hit: at the top dose activity, negative = toxicity, usual class: cytotoxic; 2% of 360,000 active; AID 686971;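 also: 0% = DMSO wells and -100% = cell-free medium wells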
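CellTiter-Glo luminescence after 48 h compound exposure at 37 degrees C of IDH1-knockdown HT-1080 cells in 5% FBS RPMI. %Activity scaled between DMSO wells and cell-free media wells, with curves fitted and assigned curve classes.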
HT1080-NT tox – kills 2HG-producing HT-1080-NT fibrosarcoma cells. HT-1080-NT fibrosarcoma viability, CellTiter-Glo ATP luminescence, 48 h. Potency, µM (top dose mostly 46.1 µM), for the others: top-dose activity, negative = less viability, hits mostly cytotoxic. 1.6% of 360,000 active;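 also: NT is the 2HG producing partner of a matched IDH1 knockdown line; 0% = DMSO-treated cells and -100% = media-only wells without cells; nearly all actives have a fitted effect of over 55% in size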
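HT-1080-NT; 750 cells/well; 5% FBS RPMI; 48 h compound, 37 degrees C; CellTiter-Glo luminescence; curve fitting and curve-class assignment.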
ATXN viability – reduces viability in counter-screen for ATXN expression inhibitors | S2 cells (HEK-293 line with an ATXN2-luciferase reporter) viability, CellTiter-Fluor protease fluorescence, 24 h | Potency, µM (series often up to 56.7 µM), most hits filed as cytotoxic | 0.49% of 400,000 active | AID 651635; also: nearly all actives have a fitted effect of over 40% in size
HepG2 tox – counter-screen for TGF-b inhibitors: cytotoxicity in HepG2 cells | 0.76% of 410,000 active | Potency, µM (highest dose often 46.1 µM), for the others: at the top dose activity change, negative = cytotoxicity, hits mostly cytotoxic | HepG2 CAGA-GFP viability, ATP luminescence, 18 h
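CellTiter-Glo luminescence gave cytotoxicity after 18 hours at 37 degrees C. The cells were HepG2 CAGA-GFP in 1% FBS DMEM, stimulated with 500 pg/mL TGF-beta after compound addition. %Activity was normalised to no-cell wells (complete cell-killing) and DMSO (no toxicity), and curves were fitted and classified.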
ATXN2 expr inh – inhibitors of ATXN2 expression | HEK-293 ATXN2-luciferase reporter, luminescence, 24 h | Potency, µM (series often up to 57 µM), for the others: top-dose activity change, negative = inhibition, hits mostly inhibitors | 0.72% of 360,000 active; also: % is scaled to controls: 0 for no effect and ±100 for the full control effect; nearly all actives have a fitted effect of over 55% in size
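qHTS (up to 57 uM final) was run with 24 h compound exposure of reporter cells at 37 °C. Each well was multiplexed: SteadyGlo luminescence measured ATXN2-luciferase expression after a fluorogenic Gly-Phe-AFC viability readout (25 uM final).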
* marks the source's active call; other numbers are inactive results; i = inactive; ? = inconclusive; nt = no result shown. Calls follow the shape of the dose curve; as a rule, active = well fitted curve in the direction sought with a large enough effect; inconclusive = small, poorly fitted or top-dose-only effect, or another doubt; inactive = no such curve, though single readings can be large; an effect the other way counts as inactive or inconclusive. Potency is read from the fitted curve at half-maximal effect.

SMILES	TGFb SMAD3 inh	HT1080 IDH1KD tx	HT1080-NT tox	ATXN viability	HepG2 tox	ATXN2 expr inh
COc1cc(CNc2ccc(N3CCN(C(C)=O)CC3)cc2)ccc1OCc1ccc(F)cc1	?	?	23.1µM*	?	-16.1%	-28.6%
Cn1cccc1/C=C1\SC(=Nc2ccc(O)cc2)NC1=O	?	0.731µM*	0.517µM*	?	-33.1%	nt
C/C(=C\c1ccc(N)cc1)c1nc2ccccc2[nH]1	-0.5%	2.4%	1.1%	i	-5.5%	48.4%
Cn1c(/C=N/NC(=O)c2ccccc2)nc2ccccc21	-19.4%	?	10µM*	i	-5.1%	-28.8%
COc1ccc(NC(=O)c2c(NCc3sccc3C)sc3c2CCCCC3)c(OC)c1	?	nt	nt	nt	-17.8%	?
Cc1ccc(C(=O)N2CCN(Cc3ccc4c(c3)OCO4)CC2)c(Cl)c1	?	16.4µM*	-10.4%	?	-31.4%	0.0%
CSc1nccc(-c2cc(Cl)c3c(c2)CC(CNC(=O)c2ccc(C)nc2)O3)n1 (stereo unspecified)	nt	nt	nt	i	nt	nt
CCc1ccc(/C=C2\SC(=S)N(CCCC(=O)N3CCN(C)CC3)C2=O)cc1	?	?	-18.6%	?	-33.4%	nt
Cc1cc(C(=O)N2CCN(c3cccc(Cl)c3)CC2)n(-c2ccccc2)n1	nt	nt	nt	nt	nt	-14.5%
Cc1ccc2nc(N(CCCN(C)C)C(=O)c3ccc(S(=O)(=O)N4CCCCCC4)cc3)sc2c1	?	18.4µM*	?	i	15.8µM*	?
O=C(/C=C/C(Cl)(Cl)Cl)Nc1ccc(Cl)cc1	?	?	?	?	12.6µM*	?
COc1cc(/C=N/Nc2nc(Nc3ccccc3)nc(-n3nc(C)cc3C)n2)cc(OC)c1OC	?	14.6µM*	?	?	-29.2%	-20.9%
CCOC(=O)c1sc(NC(=O)CCN2CCCCCC2)c(C(=O)OCC)c1C	?	?	?	i	17.8µM*	1.5%
COc1ccc(NC(C)=O)cc1NS(=O)(=O)c1ccc2c(c1)OCCO2	?	-6.0%	-1.8%	i	-67.9%	1.2%
CCn1ncc(C2=NOC(C(=O)Nc3cnn(C45CC6CC(CC(C6)C4)C5)c3)C2)c1C (stereo unspecified)	-13.1%	?	?	?	5.7%	28.2µM*
Cc1cc(NC(=O)c2coc(=O)c(Br)c2)ccc1C(C)C	?	20.6µM*	?	?	-70.7%	?
Cc1nc2nc(SCc3ccc(F)cc3Cl)nn2c(C)c1Cc1ccccc1	-0.4%	nt	nt	nt	-42.2%	nt
CCCCc1c(C)c(C#N)c2[nH]c3ccccc3n2c1=O	3.16µM*	-6.8%	-4.9%	i	-51.8%	?
CC(C)C(N)c1csc(Nc2nncc3ccccc23)n1 (stereo unspecified)	?	?	?	i	-24.7%	0.0%
Cc1ncc(CO)c(/C=N/Nc2ccc(C(F)(F)F)cn2)c1O	0.0%	?	-29.6%	i	-16.1%	6.31µM*
O=C(NNc1ccc(F)cc1F)C1CCC1	-26.9%	4.61µM*	?	i	-23.1%	-13.2%
O=C(C1CC12CCN(Cc1cccc3cccnc13)CC2)N1CCN(Cc2cccs2)CC1 (stereo unspecified)	nt	nt	nt	i	nt	nt
Cc1ccc2c(CC(=O)Nc3c(C(=O)Nc4cccc(Cl)c4)oc4ccccc34)coc2c1C	0.3%	nt	nt	i	13.4%	29.5%
O=C(NNC(=O)c1ccc(Cl)c(Cl)c1)c1ccncc1	-28.2%	-0.6%	-4.2%	i	4.47µM*	6.0%
CCC(=O)N1c2ccc(S(=O)(=O)NCc3cccc(OC)c3)cc2CC1C (stereo unspecified)	0.0%	nt	nt	i	-12.3%	5.5%
SMILES	TGFb SMAD3 inh	HT1080 IDH1KD tx	HT1080-NT tox	ATXN viability	HepG2 tox	ATXN2 expr inh
C=CCc1cccc(/C=N/NC(=O)C(C)Nc2ccc(C)cc2)c1O (stereo unspecified)	?	?	-23.5%	i	-70.4%	22.4µM*
CCc1c(C)nc2ncnn2c1NCCc1ccc(OC)cc1	-6.4%	3.55µM*	6.31µM*	i	-14.5%	-35.9%
Cc1c(C(=O)NCc2ccccc2Cl)sc2ncnc(NCC3CCCO3)c12 (stereo unspecified)	nt	nt	nt	i	nt	nt
O=C(CS(=O)c1ccc(C(F)(F)F)cc1[N+](=O)[O-])Oc1ccccc1 (stereo unspecified)	?	16.4µM*	16.4µM*	?	3.55µM*	?
OC(c1cccc(Cl)c1)c1nc(-c2ccc(F)c(Cl)c2)cs1 (stereo unspecified)	?	?	?	i	-59.0%	7.1%
N=C1N(c2ccccc2)C(=S)C(=Nc2ccccc2)N1c1ccccc1	1.58µM*	?	1.6%	i	19.7%	34.4%
CC(=O)c1cccc(NC(=O)C2CCN(c3ncnc4c3nc3n4CCCCC3)CC2)c1	17.8µM*	nt	nt	nt	-25.1%	nt
CCCCN(CC)CCCNC(=O)C1CCN(c2nc3ccc(CC)cc3s2)CC1	nt	nt	nt	nt	-96.3%	nt
CCn1c(SCC(=O)Nc2ccc(Cl)cc2)nc2nc3c(cc2c1=O)CCCC3	-5.3%	5.7%	1.5%	i	-5.2%	-24.3%
CC1CCCCN1CCCNC(=O)c1ccc2c(c1)NC(=O)CN2C (stereo unspecified)	0.3%	-3.1%	-7.9%	i	1.3%	nt
COc1cc(OC)c(C(=O)C=Cc2ccc(OC)c(OC)c2)c(OC)c1	-4.5%	?	?	i	-39.8%	?
COc1ccc(Cl)cc1NC(=O)c1ccc2nc(Cc3ccccc3)oc2c1	-8.9%	nt	nt	i	-33.1%	-30.2%
O=C(CCc1ccccc1)NC1(Cc2ccccc2)CCN(CCc2cccs2)C1=O (stereo unspecified)	?	-15.9%	-3.5%	?	-15.0%	-22.4%
Cc1ccc2c(c1)c1c(n2CC(O)CNC2CCCC2)CCCC1 (stereo unspecified)	?	-13.5%	?	25.1µM*	-101.2%	nt
CCN(CC)S(=O)(=O)c1ccc2c(c1)c(=O)c(C(=O)N1CCN(c3ccc(OC)cc3)CC1)cn2C	?	nt	nt	i	-20.0%	-13.3%
O=C(O)c1cc(OCc2ccccc2)cc(OCc2ccccc2)c1	-4.8%	-0.2%	-18.4%	i	2.7%	?
CCOc1ccc(OCc2cccc(C(=O)N3CCCCCC3)c2)cc1	-14.5%	-0.6%	-15.9%	i	-1.4%	nt
